Measured values published in the supplement of paper PMC10849652.
Of roughly 8,800 targets only a part is listed; those with a hit were picked by preference. About 0.5% of all pairs of compound and target were hits.

Assays:
Assay in all cases: log2 fold change, soluble protein after heating vs DMSO (PISA); higher = thermal stabilisation; K562 lysate, 10 uM; active = over 0.2 and 3.5 SD of the protein, either way, in both replicates (recomputed)
nilotinib = compound: Cc1cn(-c2cc(NC(=O)c3ccc(C)c(Nc4nccc(-c5cccnc5)n4)c3)cc(C(F)(F)F)c2)cn1 [nilotinib]
Method in brief: (§1)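 Thermal stability, expressed as log-two fold change relative to solvent controls, is given from duplicates. Crude K562 extract in PBS pH 7.4 with 1 mM MgCl2, at 1 mg/mL protein, was treated with 10 μM compound for 30 min and heated in aliquots for 3 min across 48°C-58°C. After pooling, adjustment to 0.5% NP-40 at 4°C and centrifugation at 21,000xg for 90 min, supernatant protein was measured by TMTpro 16plex LC-MS/MS with channel sums equalised.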

[1] = compound: Cc1nc(Nc2n[nH]c3c2CN(C(=O)N[C@H](CN(C)C)c2ccccc2)C3(C)C)c2sccc2n1
Method in brief: as §1

dasatinib = compound: Cc1nc(Nc2ncc(C(=O)Nc3c(C)cccc3Cl)s2)cc(N2CCN(CCO)CC2)n1 [dasatinib]
Method in brief: as §1

[2] = compound: Cc1ncc(-c2ccnc(Nc3ccc(S(C)(=O)=O)cc3)n2)n1C(C)C
Method in brief: as §1

[3] = compound: Cn1cc(-c2ccc3c(c2)CCN3C(=O)Cc2cccc(C(F)(F)F)c2)c2c(N)ncnc21
Method in brief: as §1

quisinostat = compound: Cn1cc(CNCC2CCN(c3ncc(C(=O)NO)cn3)CC2)c2ccccc21 [quisinostat]
Method in brief: as §1

tipifarnib = compound: Cn1cncc1[C@@](N)(c1ccc(Cl)cc1)c1ccc2c(c1)c(-c1cccc(Cl)c1)cc(=O)n2C [tipifarnib]
Method in brief: as §1

[4] = compound: NC(=O)Nc1cc(-c2cccc(F)c2)sc1C(=O)N[C@H]1CCCNC1
Method in brief: as §1

[5] = compound: NC(=O)c1cnc(N[C@@H]2CCCC[C@@H]2N)nc1Nc1cccc(-n2nccn2)c1
Method in brief: as §1

[6] = compound: NC1(c2ccc(-c3nc4ccn5c(=O)[nH]nc5c4cc3-c3ccccc3)cc2)CCC1
Method in brief: as §1

[7] = compound: NCC(=O)Nc1ccc(-n2nc(C(F)(F)F)cc2-c2ccc3c(ccc4ccccc43)c2)cc1
Method in brief: as §1

vorinostat = compound: O=C(CCCCCCC(=O)Nc1ccccc1)NO [vorinostat]
Method in brief: as §1

silmitasertib = compound: O=C(O)c1ccc2c(c1)nc(Nc1cccc(Cl)c1)c1ccncc12 [silmitasertib]
Method in brief: as §1

[8] = compound: O=C1NC(=O)C(c2cnc3ccccn23)=C1c1cn2c3c(cc(F)cc13)CN(C(=O)N1CCCCC1)CC2
Method in brief: as §1

entospletinib = compound: c1cn2cc(-c3ccc4cn[nH]c4c3)nc(Nc3ccc(N4CCOCC4)cc3)c2n1 [entospletinib]
Method in brief: as §1

Measured: log2 fold change

KIF2C (UniProt Q99661)
Chain of UniProt Q99661 (Q99661 whole entry, looked up): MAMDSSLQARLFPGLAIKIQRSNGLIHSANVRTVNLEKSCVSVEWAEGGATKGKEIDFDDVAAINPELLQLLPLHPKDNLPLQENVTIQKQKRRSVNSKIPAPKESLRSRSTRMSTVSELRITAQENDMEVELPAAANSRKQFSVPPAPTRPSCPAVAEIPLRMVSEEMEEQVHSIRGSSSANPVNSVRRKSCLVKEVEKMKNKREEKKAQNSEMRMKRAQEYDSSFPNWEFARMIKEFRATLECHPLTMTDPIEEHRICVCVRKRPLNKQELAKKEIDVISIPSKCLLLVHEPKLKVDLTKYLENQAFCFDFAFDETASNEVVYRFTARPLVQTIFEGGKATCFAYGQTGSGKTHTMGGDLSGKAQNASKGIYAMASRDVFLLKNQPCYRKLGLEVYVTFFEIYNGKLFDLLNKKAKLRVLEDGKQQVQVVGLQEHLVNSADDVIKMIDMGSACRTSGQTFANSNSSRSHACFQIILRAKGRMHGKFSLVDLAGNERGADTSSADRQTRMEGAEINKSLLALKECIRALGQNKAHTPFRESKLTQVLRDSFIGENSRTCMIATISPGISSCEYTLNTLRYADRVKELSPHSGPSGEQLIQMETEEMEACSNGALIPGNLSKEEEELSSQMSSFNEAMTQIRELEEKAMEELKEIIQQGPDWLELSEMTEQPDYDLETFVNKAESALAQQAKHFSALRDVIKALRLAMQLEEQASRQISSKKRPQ
active: vorinostat -0.464
inactive: nilotinib 0.013 | [1] 0.009 | dasatinib -0.021 | [2] 0.002 | [3] 0.028 | quisinostat -0.068 | tipifarnib 0.003 | [4] 0.035 | [5] -0.01 | [6] -0.005 | [7] 0.003 | silmitasertib 0.028 | [8] 0.012 | entospletinib 0.024

MAPK9 (UniProt P45984)
Chain of UniProt P45984 (P45984 whole entry, looked up): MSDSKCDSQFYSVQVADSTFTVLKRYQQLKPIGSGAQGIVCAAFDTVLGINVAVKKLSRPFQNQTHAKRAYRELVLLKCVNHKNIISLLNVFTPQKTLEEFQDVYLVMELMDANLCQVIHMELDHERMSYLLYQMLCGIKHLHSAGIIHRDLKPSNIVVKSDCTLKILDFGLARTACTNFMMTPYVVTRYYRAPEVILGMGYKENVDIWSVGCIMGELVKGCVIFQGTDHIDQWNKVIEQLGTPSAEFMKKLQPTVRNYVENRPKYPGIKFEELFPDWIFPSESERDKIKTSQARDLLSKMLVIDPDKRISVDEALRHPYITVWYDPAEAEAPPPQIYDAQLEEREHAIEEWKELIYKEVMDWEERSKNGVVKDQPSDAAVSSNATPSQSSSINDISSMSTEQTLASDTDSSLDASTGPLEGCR
inactive: nilotinib -0.015 | [1] 0.025 | dasatinib -0.005 | [2] 0.174 | [3] 0.118 | quisinostat 0.004 | tipifarnib -0.028 | [4] -0.005 | [5] 0.009 | [6] 0.012 | [7] -0.008 | vorinostat -0.129 | silmitasertib 0.037 | [8] -0.004 | entospletinib 0

LIMS1 isoform 3 (UniProt P48059)
Chain of UniProt P48059 (P48059 whole entry, looked up): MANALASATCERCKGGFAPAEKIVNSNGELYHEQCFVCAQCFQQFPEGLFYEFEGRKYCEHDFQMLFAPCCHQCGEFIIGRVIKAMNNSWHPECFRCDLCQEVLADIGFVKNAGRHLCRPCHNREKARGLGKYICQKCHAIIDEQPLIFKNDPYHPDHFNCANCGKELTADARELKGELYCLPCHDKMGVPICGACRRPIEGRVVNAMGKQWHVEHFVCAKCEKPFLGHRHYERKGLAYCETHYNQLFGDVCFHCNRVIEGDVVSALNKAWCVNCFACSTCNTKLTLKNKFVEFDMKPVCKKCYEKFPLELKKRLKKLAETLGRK
active: quisinostat 0.255
inactive: nilotinib 0.076 | [1] 0.035 | dasatinib 0.017 | [2] 0.104 | [3] 0.018 | tipifarnib 0.002 | [4] -0.065 | [5] -0.007 | [6] 0.001 | [7] -0.022 | vorinostat 0.049 | silmitasertib 0.013 | [8] 0.054 | entospletinib -0.016

MAP4K5 (UniProt Q9Y4K4)
Chain of UniProt Q9Y4K4 (Q9Y4K4 whole entry, looked up): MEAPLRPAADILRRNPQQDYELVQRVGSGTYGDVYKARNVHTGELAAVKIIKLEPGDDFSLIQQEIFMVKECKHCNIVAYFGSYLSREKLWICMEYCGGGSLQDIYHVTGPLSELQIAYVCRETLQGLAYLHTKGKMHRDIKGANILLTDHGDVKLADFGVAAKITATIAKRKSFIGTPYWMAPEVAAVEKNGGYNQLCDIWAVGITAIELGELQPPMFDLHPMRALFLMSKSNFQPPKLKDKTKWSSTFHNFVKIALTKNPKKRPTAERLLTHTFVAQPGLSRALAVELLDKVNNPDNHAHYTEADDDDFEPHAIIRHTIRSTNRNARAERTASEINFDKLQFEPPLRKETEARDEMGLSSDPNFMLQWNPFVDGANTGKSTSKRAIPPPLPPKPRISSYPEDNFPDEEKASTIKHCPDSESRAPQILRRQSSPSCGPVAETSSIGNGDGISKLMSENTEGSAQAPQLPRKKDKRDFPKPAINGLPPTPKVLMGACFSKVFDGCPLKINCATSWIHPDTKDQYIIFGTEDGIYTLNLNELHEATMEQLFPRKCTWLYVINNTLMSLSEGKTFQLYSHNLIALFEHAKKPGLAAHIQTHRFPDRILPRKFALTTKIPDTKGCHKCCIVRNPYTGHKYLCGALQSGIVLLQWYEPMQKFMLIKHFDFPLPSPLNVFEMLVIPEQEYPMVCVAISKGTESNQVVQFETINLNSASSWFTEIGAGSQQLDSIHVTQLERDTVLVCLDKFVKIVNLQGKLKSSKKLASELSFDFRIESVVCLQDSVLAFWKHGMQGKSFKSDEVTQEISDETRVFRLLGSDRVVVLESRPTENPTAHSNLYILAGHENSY
inactive: nilotinib -0.035 | [1] 0 | [2] -0.007 | [3] 0.105 | quisinostat -0.245 | tipifarnib 0.082 | [5] -0.029 | [6] 0.11 | [7] -0.072 | vorinostat -0.218 | silmitasertib -0.008 | [8] -0.07 | entospletinib 0
active: dasatinib 0.528 | [4] 0.468

MLLT11 (UniProt Q13015)
inactive: nilotinib 0.068 | [1] 0.03 | dasatinib -0.015 | [2] -0.051 | [3] -0.06 | quisinostat -0.029 | tipifarnib -0.204 | [4] 0.107 | [5] 0.011 | [6] 0.055 | [7] 0.08 | vorinostat 0.104 | silmitasertib -0.203 | [8] -0.016 | entospletinib 0.034

LUC7L (UniProt Q9NQ29)
inactive: nilotinib -0.027 | [1] -0.113 | dasatinib -0.032 | [2] -0.047 | [3] 0.023 | quisinostat 0.22 | tipifarnib 0.033 | [4] -0.207 | [5] -0.014 | [6] 0.032 | [7] 0.003 | vorinostat 0.136 | silmitasertib -0.126 | [8] -0.016 | entospletinib -0.019

MED16 (UniProt Q9Y2X0)
inactive: nilotinib -0.019 | [1] 0.01 | dasatinib -0.026 | [2] 0.023 | [3] -0.016 | quisinostat -0.01 | tipifarnib 0.008 | [4] -0.013 | [5] 0.023 | [6] -0.047 | [7] -0.005 | silmitasertib 0.052 | [8] -0.022 | entospletinib 0.016
active: vorinostat -0.354

MAP7D3 (UniProt Q8IWC1)
Chain of UniProt Q8IWC1 (Q8IWC1 whole entry, looked up): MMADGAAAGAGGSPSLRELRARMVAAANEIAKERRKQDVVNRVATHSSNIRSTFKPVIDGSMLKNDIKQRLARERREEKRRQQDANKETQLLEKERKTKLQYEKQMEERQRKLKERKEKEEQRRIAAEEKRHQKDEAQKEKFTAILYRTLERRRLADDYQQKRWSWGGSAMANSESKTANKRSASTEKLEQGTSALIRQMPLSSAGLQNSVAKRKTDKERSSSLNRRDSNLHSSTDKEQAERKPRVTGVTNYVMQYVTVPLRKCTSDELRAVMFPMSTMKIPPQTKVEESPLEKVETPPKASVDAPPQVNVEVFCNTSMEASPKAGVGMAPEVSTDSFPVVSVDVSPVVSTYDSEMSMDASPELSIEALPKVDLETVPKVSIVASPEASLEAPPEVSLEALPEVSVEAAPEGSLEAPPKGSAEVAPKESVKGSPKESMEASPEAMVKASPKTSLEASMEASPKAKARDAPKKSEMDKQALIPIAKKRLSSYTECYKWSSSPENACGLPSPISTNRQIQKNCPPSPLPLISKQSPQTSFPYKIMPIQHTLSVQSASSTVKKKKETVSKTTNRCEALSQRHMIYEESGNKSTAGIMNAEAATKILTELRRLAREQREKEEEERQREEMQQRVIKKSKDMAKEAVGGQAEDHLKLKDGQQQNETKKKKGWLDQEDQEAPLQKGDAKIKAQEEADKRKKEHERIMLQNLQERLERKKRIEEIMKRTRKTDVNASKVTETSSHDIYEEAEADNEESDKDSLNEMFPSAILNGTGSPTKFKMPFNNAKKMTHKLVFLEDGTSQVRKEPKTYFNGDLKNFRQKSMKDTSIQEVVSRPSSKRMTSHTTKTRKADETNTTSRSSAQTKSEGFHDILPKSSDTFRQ
inactive: nilotinib -0.012 | [1] -0.01 | dasatinib 0.03 | [2] -0.037 | [3] 0.029 | quisinostat -0.101 | tipifarnib 0.014 | [4] 0.003 | [5] -0.016 | [6] 0.005 | [7] 0.098 | vorinostat 0.037 | silmitasertib 0.059 | [8] -0.046 | entospletinib -0.013

MCCC1 (UniProt Q96RQ3)
inactive: nilotinib -0.025 | [1] 0.002 | dasatinib -0.103 | [2] 0.027 | [3] 0.008 | quisinostat -0.049 | tipifarnib 0.031 | [4] 0.035 | [5] 0.008 | [6] -0.045 | [7] 0.028 | silmitasertib 0.02 | [8] -0.003 | entospletinib 0.023
active: vorinostat -0.292

LGALS3BP (UniProt Q08380)
inactive: nilotinib -0.056 | [1] 0.06 | dasatinib 0.339 | [2] -0.043 | [3] -0.128 | quisinostat -0.007 | tipifarnib -0.123 | [4] 0.111 | [5] 0.125 | [6] 0.137 | [7] 0.153 | vorinostat 0.176 | silmitasertib -0.121 | [8] 0.113 | entospletinib -0.129

LPCAT1 (UniProt Q8NF37)
inactive: nilotinib -0.039 | [1] 0.015 | dasatinib -0.084 | [2] 0.014 | [3] -0.045 | quisinostat 0.016 | tipifarnib 0.046 | [4] 0.008 | [5] 0.053 | [6] 0.033 | [7] -0.011 | vorinostat 0.027 | silmitasertib -0.076 | [8] -0.026 | entospletinib -0.057

LDAH isoform 2 (UniProt Q9H6V9)
inactive: nilotinib -0.062 | [1] 0.023 | dasatinib -0.071 | [2] -0.003 | [3] 0.017 | quisinostat -0.022 | tipifarnib -0.077 | [4] 0.037 | [5] -0.009 | [7] -0.017 | vorinostat -0.13 | silmitasertib 0.064 | [8] 0.033 | entospletinib -0.029
active: [6] 0.307

MED10 (UniProt Q9BTT4)
Chain of UniProt Q9BTT4 (Q9BTT4 whole entry, looked up): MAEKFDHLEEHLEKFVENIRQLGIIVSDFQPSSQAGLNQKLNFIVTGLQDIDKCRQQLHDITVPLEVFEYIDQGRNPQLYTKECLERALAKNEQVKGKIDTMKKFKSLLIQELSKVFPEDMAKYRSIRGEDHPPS
active: entospletinib -0.349
inactive: nilotinib 0.042 | [1] -0.012 | dasatinib 0.031 | [2] -0.021 | [3] 0.043 | quisinostat 0.04 | tipifarnib -0.066 | [4] -0.082 | [5] 0.025 | [6] -0.045 | [7] -0.001 | vorinostat -0.04 | silmitasertib -0.085 | [8] 0.021

MACO1 (UniProt Q8N5G2)
Chain of UniProt Q8N5G2 (Q8N5G2 whole entry, looked up): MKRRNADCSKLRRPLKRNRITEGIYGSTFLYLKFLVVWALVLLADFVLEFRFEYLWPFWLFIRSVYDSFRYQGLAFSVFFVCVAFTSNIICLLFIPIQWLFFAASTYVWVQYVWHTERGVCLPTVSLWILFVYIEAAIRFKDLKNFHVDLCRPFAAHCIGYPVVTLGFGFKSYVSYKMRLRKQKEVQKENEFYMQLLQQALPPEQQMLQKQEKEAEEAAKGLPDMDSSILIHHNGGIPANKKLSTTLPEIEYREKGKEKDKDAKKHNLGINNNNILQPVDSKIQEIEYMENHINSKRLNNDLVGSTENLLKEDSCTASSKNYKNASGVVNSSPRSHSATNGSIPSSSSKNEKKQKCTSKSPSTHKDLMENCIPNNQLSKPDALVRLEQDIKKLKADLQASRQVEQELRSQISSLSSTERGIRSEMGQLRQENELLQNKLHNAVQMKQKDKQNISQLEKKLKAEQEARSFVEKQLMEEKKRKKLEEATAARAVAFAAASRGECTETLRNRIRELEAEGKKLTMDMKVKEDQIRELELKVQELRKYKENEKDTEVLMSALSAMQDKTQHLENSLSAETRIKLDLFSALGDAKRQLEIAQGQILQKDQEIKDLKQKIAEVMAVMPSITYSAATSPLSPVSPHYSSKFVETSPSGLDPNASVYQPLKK
inactive: nilotinib -0.003 | [1] 0.017 | dasatinib -0.092 | [2] 0.066 | [3] 0.004 | quisinostat 0.042 | tipifarnib 0.042 | [4] 0.033 | [5] -0.02 | [6] 0.054 | [7] 0.081 | vorinostat 0.028 | silmitasertib -0.003 | [8] -0.003 | entospletinib 0.005

KIF11 (UniProt P52732)
inactive: nilotinib -0.016 | [1] 0.003 | dasatinib -0.021 | [2] -0.018 | [3] 0.034 | quisinostat -0.022 | tipifarnib -0.007 | [4] 0.006 | [5] 0 | [6] 0 | [7] -0.013 | silmitasertib 0.016 | [8] -0.033 | entospletinib 0.001
active: vorinostat -0.252

MCMBP (UniProt Q9BTE3)
Chain of UniProt Q9BTE3 (Q9BTE3 whole entry, looked up): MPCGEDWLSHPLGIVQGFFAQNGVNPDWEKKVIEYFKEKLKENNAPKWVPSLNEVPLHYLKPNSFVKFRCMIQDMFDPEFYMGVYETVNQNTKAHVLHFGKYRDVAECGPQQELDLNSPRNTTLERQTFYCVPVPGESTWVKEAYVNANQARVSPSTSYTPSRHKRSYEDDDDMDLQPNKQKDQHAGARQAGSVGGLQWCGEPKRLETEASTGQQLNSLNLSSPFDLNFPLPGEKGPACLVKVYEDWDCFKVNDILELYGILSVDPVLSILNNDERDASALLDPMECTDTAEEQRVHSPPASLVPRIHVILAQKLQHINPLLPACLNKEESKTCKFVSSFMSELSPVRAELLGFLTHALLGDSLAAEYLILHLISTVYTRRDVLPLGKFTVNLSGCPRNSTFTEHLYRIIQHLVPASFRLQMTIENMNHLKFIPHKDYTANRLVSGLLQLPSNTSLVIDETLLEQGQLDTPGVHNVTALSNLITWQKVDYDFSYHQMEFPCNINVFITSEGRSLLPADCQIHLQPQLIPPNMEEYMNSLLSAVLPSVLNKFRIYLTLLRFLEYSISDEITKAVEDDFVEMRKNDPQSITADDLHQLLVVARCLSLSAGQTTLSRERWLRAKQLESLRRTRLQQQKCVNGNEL
inactive: nilotinib -0.01 | [1] -0.008 | dasatinib -0.031 | [2] -0.028 | [3] 0.008 | quisinostat -0.039 | tipifarnib 0.024 | [4] 0.039 | [5] 0.014 | [6] -0.033 | [7] -0.01 | silmitasertib 0.028 | [8] -0.013 | entospletinib -0.007
active: vorinostat -0.415

MECR (UniProt Q9BV79)
Chain of UniProt Q9BV79 (Q9BV79 whole entry, looked up): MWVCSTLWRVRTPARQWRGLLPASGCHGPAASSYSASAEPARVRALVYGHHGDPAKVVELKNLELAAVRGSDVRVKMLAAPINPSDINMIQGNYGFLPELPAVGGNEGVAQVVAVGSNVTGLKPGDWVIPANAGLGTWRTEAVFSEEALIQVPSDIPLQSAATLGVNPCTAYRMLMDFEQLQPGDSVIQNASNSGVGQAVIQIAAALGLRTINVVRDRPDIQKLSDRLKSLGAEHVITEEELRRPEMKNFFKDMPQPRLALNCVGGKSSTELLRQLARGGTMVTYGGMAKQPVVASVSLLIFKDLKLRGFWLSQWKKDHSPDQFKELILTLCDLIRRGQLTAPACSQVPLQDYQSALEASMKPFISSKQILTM
inactive: nilotinib -0.085 | [1] 0.012 | dasatinib -0.03 | [2] -0.004 | [3] 0.02 | quisinostat 0.07 | tipifarnib -0.009 | [4] -0.041 | [5] 0.02 | [6] -0.028 | [7] -0.037 | silmitasertib 0.009 | [8] -0.016 | entospletinib 0.011
active: vorinostat -0.268

LRPPRC (UniProt P42704)
active: vorinostat -0.259
inactive: nilotinib -0.019 | [1] -0.004 | dasatinib -0.062 | [2] 0.012 | [3] 0.056 | quisinostat -0.003 | tipifarnib -0.027 | [4] 0.052 | [5] 0.047 | [6] 0.004 | [7] -0.004 | silmitasertib 0.072 | [8] 0.023 | entospletinib 0.035

LLGL1 (UniProt Q15334)
active: vorinostat -0.524
inactive: nilotinib 0 | [1] 0.149 | dasatinib -0.011 | [2] 0.052 | [3] 0.016 | quisinostat -0.046 | tipifarnib -0.077 | [4] 0.159 | [5] 0.053 | [6] 0.075 | [7] 0.078 | silmitasertib 0.077 | [8] -0.046 | entospletinib 0.042
